According to the supplement of paper PMC10849652:
The full data set covers some 8,800 targets. This sample favours those with a hit. About 0.5% of all pairs of compound and target were hits. Values without a mark were called inactive.

Assays:
Assay in all cases: log2 fold change, soluble protein after heating vs DMSO (PISA); higher = thermal stabilisation; K562 lysate, 10 uM; active = over 0.2 and 3.5 SD of the protein, either way, in both replicates (recomputed)
[1] = compound: C1=CC=C(C=C1)[C@H](COC2=CC3=C(C=C2)NC(=O)N3)NC(=O)C4=CC=CN(C4=O)CC5=CC(=C(C=C5)F)F
Outline: (§1)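 K562 pellets were dounce-homogenised in PBS pH 7.4 with 1 mM MgCl2, and the crude extract at 1 mg/mL protein was treated with 10 μM compound for 30 min. Aliquots were heated for 3 min across 48°C-58°C, pooled, and brought to 0.5% NP-40 at 4°C; soluble protein was the supernatant after 21,000xg for 90 min. Soluble protein was quantified by TMTpro 16plex LC-MS/MS with channel sums equalised, and reported as log2 fold change in thermal stability against DMSO controls, with values from duplicates.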

[2] = compound: CC1=C(SC2=C1C(=N[C@H](C3=NN=C(N32)C)CC(=O)N)C4=CC=C(C=C4)Cl)C
Outline: as §1

[3] = compound: CC1=C2C(=CC=C1)N=C(N(C2=O)C3=CC=CC=C3C)CN4C=NC5=C(N=CN=C54)N
Outline: as §1

[4] = compound: Cc1sc2c(c1C)C(c1ccc(Cl)cc1)=N[C@@H](CC(=O)OC(C)(C)C)c1nnc(C)n1-2
Outline: as §1

[5] = compound: c1ccc([C@@H]2C[C@H]2NC2CCNCC2)cc1
Outline: as §1

Sequence of UniProt Q8WXB1 (Q8WXB1 whole entry, looked up): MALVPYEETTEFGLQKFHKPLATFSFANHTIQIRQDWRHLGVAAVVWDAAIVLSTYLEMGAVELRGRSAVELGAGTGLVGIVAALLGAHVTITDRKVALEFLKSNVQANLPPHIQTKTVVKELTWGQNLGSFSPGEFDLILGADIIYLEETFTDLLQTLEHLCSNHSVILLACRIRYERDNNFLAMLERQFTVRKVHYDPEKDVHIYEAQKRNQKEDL
Sequence of UniProt Q5T3J3 (Q5T3J3 whole entry, looked up): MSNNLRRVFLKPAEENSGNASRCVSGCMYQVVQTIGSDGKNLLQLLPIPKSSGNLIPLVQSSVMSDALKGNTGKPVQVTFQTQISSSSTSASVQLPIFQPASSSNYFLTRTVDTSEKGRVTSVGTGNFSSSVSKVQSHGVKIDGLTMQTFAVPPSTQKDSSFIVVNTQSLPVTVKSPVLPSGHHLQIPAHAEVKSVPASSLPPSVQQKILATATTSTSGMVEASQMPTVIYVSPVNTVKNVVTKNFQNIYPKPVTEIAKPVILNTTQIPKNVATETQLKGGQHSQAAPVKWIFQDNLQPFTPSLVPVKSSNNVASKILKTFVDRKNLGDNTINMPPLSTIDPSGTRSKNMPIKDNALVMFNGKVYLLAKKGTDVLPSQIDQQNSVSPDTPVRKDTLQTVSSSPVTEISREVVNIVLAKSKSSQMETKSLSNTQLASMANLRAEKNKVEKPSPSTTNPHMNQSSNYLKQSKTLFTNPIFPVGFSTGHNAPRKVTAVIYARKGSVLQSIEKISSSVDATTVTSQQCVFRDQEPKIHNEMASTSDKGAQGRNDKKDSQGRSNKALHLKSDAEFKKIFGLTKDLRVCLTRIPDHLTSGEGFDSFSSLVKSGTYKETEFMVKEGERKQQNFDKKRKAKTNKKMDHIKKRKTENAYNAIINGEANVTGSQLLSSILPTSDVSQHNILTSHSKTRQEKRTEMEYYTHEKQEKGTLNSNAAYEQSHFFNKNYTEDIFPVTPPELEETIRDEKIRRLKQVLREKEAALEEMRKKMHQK
Sequence of UniProt Q6ZWT7 (Q6ZWT7 whole entry, looked up): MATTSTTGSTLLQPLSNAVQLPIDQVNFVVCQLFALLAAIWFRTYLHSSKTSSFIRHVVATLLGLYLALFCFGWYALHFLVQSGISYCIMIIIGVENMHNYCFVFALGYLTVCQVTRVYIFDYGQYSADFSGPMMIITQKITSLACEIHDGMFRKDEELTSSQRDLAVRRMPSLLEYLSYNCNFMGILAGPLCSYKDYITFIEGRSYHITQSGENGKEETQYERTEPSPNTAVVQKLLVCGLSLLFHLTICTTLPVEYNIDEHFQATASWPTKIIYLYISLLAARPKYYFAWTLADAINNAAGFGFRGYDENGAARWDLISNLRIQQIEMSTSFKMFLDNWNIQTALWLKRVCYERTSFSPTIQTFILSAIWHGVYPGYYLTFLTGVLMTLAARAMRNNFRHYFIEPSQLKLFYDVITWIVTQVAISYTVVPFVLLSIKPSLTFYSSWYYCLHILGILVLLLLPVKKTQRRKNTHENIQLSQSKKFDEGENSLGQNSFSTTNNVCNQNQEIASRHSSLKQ
Sequence of UniProt O95777 (O95777 whole entry, looked up): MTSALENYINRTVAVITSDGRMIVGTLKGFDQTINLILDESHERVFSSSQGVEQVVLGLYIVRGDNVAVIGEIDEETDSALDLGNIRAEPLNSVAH
Sequence of UniProt P83369 (P83369 whole entry, looked up): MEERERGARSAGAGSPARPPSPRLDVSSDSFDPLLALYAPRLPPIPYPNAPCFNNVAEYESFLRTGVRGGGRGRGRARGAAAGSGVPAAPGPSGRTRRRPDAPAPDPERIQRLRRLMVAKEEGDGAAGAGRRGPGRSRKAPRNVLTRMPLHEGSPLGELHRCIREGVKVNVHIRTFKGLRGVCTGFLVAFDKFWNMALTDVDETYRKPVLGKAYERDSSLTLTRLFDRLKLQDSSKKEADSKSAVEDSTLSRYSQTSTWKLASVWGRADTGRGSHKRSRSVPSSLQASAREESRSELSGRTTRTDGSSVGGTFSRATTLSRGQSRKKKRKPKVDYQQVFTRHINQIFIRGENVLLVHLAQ
Sequence of UniProt Q96NW7 (Q96NW7 whole entry, looked up): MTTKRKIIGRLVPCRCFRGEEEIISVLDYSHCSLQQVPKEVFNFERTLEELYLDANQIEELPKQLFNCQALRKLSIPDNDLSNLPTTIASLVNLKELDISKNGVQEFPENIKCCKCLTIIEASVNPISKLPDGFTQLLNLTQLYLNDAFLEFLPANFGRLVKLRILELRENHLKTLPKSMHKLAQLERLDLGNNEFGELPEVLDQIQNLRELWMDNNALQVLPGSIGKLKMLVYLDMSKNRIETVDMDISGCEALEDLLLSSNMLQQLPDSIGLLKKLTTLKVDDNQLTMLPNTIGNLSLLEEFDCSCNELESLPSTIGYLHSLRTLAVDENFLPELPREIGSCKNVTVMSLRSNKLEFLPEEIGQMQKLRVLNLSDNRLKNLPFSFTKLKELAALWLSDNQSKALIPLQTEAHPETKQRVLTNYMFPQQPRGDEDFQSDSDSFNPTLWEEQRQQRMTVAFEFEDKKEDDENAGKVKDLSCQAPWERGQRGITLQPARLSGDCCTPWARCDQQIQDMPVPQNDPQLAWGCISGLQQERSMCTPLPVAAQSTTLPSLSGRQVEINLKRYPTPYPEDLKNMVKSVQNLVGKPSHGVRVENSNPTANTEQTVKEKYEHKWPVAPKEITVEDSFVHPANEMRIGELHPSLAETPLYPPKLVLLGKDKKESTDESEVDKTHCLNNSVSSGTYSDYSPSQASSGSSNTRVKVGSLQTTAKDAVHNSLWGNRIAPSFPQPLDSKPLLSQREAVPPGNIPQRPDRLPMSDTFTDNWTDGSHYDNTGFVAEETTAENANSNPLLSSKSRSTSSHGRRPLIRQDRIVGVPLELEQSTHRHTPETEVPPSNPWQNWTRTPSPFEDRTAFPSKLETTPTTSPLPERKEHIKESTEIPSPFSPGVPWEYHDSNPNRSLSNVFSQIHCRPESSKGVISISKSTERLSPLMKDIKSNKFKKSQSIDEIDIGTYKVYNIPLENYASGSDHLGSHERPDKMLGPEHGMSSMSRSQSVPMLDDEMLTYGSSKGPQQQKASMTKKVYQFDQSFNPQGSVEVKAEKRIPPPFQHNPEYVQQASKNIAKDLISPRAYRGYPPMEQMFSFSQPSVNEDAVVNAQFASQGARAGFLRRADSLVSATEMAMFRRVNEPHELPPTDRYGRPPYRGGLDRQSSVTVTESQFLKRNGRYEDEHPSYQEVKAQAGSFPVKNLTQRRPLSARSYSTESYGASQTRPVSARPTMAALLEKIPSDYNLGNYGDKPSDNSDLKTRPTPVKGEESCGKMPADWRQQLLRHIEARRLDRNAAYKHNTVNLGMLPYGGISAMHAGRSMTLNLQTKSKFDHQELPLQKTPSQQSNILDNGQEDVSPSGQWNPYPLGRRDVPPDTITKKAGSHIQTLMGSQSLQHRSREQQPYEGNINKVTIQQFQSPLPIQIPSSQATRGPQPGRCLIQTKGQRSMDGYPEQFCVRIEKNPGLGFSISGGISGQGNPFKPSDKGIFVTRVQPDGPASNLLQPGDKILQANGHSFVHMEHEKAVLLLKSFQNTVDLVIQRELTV
Sequence of UniProt Q9Y2E5 (Q9Y2E5 whole entry, looked up): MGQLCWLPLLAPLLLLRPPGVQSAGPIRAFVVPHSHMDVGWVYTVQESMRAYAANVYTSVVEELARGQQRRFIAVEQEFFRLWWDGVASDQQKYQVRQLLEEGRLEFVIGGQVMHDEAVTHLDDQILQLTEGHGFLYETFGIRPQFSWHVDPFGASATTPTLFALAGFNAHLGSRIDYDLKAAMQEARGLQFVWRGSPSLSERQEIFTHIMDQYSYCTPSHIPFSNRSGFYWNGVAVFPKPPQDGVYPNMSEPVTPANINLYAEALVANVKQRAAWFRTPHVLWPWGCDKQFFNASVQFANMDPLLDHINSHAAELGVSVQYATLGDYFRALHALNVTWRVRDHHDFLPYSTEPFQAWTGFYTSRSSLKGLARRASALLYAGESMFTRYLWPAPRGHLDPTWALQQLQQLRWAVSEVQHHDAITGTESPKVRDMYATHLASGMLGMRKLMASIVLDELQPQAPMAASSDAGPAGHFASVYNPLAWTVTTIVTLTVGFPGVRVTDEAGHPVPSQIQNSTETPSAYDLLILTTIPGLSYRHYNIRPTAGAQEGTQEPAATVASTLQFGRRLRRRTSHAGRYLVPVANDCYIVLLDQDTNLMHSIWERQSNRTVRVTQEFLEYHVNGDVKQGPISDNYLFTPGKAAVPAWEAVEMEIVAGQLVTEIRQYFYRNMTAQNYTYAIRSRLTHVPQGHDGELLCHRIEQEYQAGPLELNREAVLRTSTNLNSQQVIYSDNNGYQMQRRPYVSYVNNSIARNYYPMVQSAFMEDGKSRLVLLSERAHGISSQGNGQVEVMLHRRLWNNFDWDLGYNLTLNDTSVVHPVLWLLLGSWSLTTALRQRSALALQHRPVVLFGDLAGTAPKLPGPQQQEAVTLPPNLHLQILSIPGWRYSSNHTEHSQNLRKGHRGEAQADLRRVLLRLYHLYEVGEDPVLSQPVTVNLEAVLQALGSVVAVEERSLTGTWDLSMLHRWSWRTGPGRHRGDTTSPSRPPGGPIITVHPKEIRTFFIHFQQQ
Sequence of UniProt Q16553 (Q16553 whole entry, looked up): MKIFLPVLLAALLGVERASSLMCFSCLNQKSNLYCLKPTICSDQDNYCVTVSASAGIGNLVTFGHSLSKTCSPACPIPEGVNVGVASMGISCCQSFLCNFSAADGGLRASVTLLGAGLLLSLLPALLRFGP
Sequence of UniProt Q9NWR8 (Q9NWR8 whole entry, looked up): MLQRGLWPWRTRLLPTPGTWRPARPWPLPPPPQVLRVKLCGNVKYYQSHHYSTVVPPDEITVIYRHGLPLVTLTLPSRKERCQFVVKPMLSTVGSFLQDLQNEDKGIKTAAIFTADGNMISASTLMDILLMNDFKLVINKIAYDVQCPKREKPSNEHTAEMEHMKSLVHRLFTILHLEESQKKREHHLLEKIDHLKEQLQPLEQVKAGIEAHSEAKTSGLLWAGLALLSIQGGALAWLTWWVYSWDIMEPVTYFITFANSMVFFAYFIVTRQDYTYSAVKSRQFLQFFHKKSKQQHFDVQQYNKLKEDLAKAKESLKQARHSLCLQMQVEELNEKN

Row | Target | log2 fold change [1] | log2 fold change [2] | log2 fold change [3] | log2 fold change [4] | log2 fold change [5]
1 | KIF26A (UniProt Q9ULI4) | 0.044 | -0.011 | 0.053 | 0.09 | -0.018
2 | MGST3 (UniProt O14880) | 0.003 | -0.033 | -0.008 | -0.072 | 0.056
3 | MPP1 (UniProt Q00013) | -0.01 | 0.006 | 0.024 | 0.016 | 0.044
4 | LAGE3 (UniProt Q14657) | 0.067 | -0.058 | -0.087 | -0.044 | 0.018
5 | LPIN1 isoform 7 (UniProt Q14693) | 0.053 | -0.003 | -0.053 | 0.029 | 0.194
6 | MRPL28 (UniProt Q13084) | -0.002 | -0.062 | -0.026 | 0.066 | 0.356
7 | MPP5 (UniProt Q8N3R9) | -0.044 | 0.045 | -0.006 | 0.029 | -0.11
8 | MAP2K2 (UniProt P36507) | -0.04 | 0.022 | -0.047 | -0.068 | 0.064
9 | LRPPRC (UniProt P42704) | -0.067 | 0.043 | 0.049 | 0.039 | 0.122
10 | KLC1 isoform 6 (UniProt Q07866) | 0.001 | 0.014 | 0.027 | 0.001 | 0.033
11 | MGAT5 (UniProt Q09328) | 0.088 | -0.027 | -0.171 | 0.017 | 0.083
12 | MBOAT2 (UniProt Q6ZWT7) | -0.011 | 0 | 0.121 | -0.022 | -0.017
13 | LSM8 (UniProt O95777) | -0.057 | -0.012 | 0.017 | -0.004 | -0.029
14 | MIF4GD isoform 3 (UniProt A9UHW6) | -0.046 | -0.033 | 0.005 | -0.051 | -0.029
15 | MARCHF6 (UniProt O60337) | -0.269 | -0.192 | -0.107 | -0.082 | 0.029
16 | KPNA2 (UniProt P52292) | -0.016 | 0.027 | 0.035 | 0.003 | 0.06
17 | MRPL46 (UniProt Q9H2W6) | 0.022 | -0.012 | 0.021 | 0.026 | 0.199
18 | LYAR (UniProt Q9NX58) | 0.051 | 0.015 | -0.006 | 0.031 | 0.11
19 | MAP7D3 (UniProt Q8IWC1) | 0.056 | 0.057 | -0.091 | 0.015 | -0.05
20 | MAP2K4 isoform 2 (UniProt P45985) | -0.018 | 0.005 | -0.065 | -0.013 | 0.188
21 | MLLT11 (UniProt Q13015) | 0.007 | -0.048 | 0.109 | -0.037 | 0.003
22 | LUZP1 (UniProt Q86V48) | 0.039 | -0.113 | 0.032 | 0.007 | -0.056

Row | Target | log2 fold change [1] | log2 fold change [2] | log2 fold change [3] | log2 fold change [4] | log2 fold change [5]
23 | LRRC7 (UniProt Q96NW7) | -0.001 | -0.047 | -0.309 | 0 | -0.001
24 | LLGL1 (UniProt Q15334) | 0.038 | 0.052 | 0.024 | -0.056 | 0.074
25 | MAD2L2 (UniProt Q9UI95) | -0.032 | -0.006 | -0.018 | -0.085 | 0.096
26 | LDAH isoform 2 (UniProt Q9H6V9) | -0.119 | 0.018 | 0.001 | 0.075 | -0.002
27 | MGST1 (UniProt P10620) | -0.08 | 0.005 | 0 | -0.056 | 0.022
28 | MED28 (UniProt Q9H204) |  |  |  | -0.032 | 0.018
29 | METTL21A (UniProt Q8WXB1) | 0.048 | -0.069 |  | -0.068 | 0
30 | LEPROT (UniProt O15243) | 0.049 | -0.009 |  |  | -0.161
31 | LSM11 (UniProt P83369) |  |  | 0.285 | -0.045 | -0.089
32 | LRPPRC (UniProt H7C3W8) |  |  | 0.219 |  | 
33 | KIF2A isoform 2 (UniProt O00139) |  |  |  |  | 0.326
34 | KIF3C (UniProt O14782) |  |  | 0.683 | -0.059 | 0.022
35 | MAP3K6 (UniProt O95382) |  |  | 0.012 |  | 
36 | MEGF8 (UniProt Q7Z7M0) | 0.023 | -0.022 |  | 0.116 | 0.1
37 | MAPKAP1 (UniProt Q9BPZ7) |  |  |  | -0.048 | 
38 | LRRIQ1 (UniProt Q96JM4) |  |  | -0.002 |  | 
39 | MAPK7 (UniProt Q13164) |  |  |  |  | 0.042
40 | LZTR1 (UniProt Q8N653) | -0.237 | 0.004 | 0.005 | -0.004 | 0.036
41 | KMT2B (UniProt Q9UMN6) |  |  |  | -0.012 | 
42 | MCUB (UniProt Q9NWR8) | 0.097 | -0.171 |  | 0.044 | 0.205
43 | MME (UniProt P08473) | -0.152 | 0.041 |  | 0.232 | -0.001
44 | LRRC9 (UniProt Q6ZRR7) |  |  | 0.008 |  | 0.209

Row | Target | log2 fold change [1] | log2 fold change [2] | log2 fold change [3] | log2 fold change [4] | log2 fold change [5]
45 | MRPL22 (UniProt Q9NWU5) |  |  |  |  | 0.019
46 | MRPL30 isoform 2 (UniProt Q8TCC3) | 0.086 | -0.056 |  | -0.102 | 0.476
47 | MARK1 (UniProt Q9P0L2) | -0.034 | 0.036 | 0.019 | -0.006 | 0.116
48 | LYN isoform 2 (UniProt P07948) |  |  |  | 0.043 | 0.102
49 | LY6E (UniProt Q16553) | -0.031 | -0.046 | -0.075 |  | -0.815
50 | MAP4K4 isoform 6 (UniProt O95819) | 0.076 | 0.063 |  | -0.163 | 
51 | MRC2 (UniProt Q9UBG0) |  |  |  | 0.209 | -0.084
52 | MDM2 isoform 11 (UniProt Q00987) | 0.109 | -0.092 | -0.007 |  | -0.158
53 | KIF18B (UniProt Q86Y91) |  |  |  | -0.083 | 
54 | LGALS3BP (UniProt Q08380) |  |  | 0.159 | -0.152 | -0.071
55 | MED25 isoform 3 (UniProt Q71SY5) | -0.069 | 0.026 |  | 0.01 | 0.052
56 | LRIF1 (UniProt Q5T3J3) |  |  | -0.072 | 0.048 | -0.071
57 | MDM1 (UniProt Q8TC05) |  |  | 0.018 | -0.116 | -0.866 (active)
58 | LTN1 isoform 3 (UniProt O94822) | -0.059 | 0 | 0.027 | -0.025 | 0.04
59 | KRAS isoform 2 (UniProt P01116) |  |  |  | -0.006 | 
60 | MEX3A (UniProt A1L020) |  |  | 0.15 | -0.073 | 
61 | KIF21A (UniProt H0YI78) | 0.128 | 0.02 |  | 0.106 | 
62 | MPDZ (UniProt O75970) |  |  | -0.024 | -0.159 | -0.09
63 | MAN2B2 (UniProt Q9Y2E5) | 0.087 | 0.086 |  | -0.007 | 0.255
64 | MRPL27 (UniProt Q9P0M9) | 0.002 | -0.046 |  | -0.048 | 0.208
65 | KRAS (UniProt P01116) |  |  | 0.088 | 0.016 | -0.092
66 | LRP1 (UniProt Q07954) |  |  | 0.125 |  | 
